ELG1 genotox – induces genotoxicity in HEK293T cells with luciferase-tagged ELG1 | HEK293T ELG1-luciferase reporter, luminescence, 16 h | Potency, µM (series often up to 46 µM), for inactives: at the top dose activity change, positive = activation, actives largely listed as activators | actives 1.3% (n = 330,000) | AID 504466; also: % of control where 0% means no effect; nearly all actives have a fitted effect of over 60% in size
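ELG1-luciferase HEK293T cells, 2,000/well; compound pinned in; 16 hr, 37 °C, 5% CO2; ONE-Glo, 30 min RT; luminescence on CCD imager.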
Rab9 promoter act – activators of Rab9 promoter. Huh7 Rab9 promoter-luciferase reporter, luminescence, 24 h. actives 2.8% (n = 320,000). Potency, µM (titrated, usually from 9.22 µM), for inactives: at the highest dose activation, negative = inhibition, most hits filed as activators; also: % of control where 0% means no effect; nearly all actives have a fitted effect of over 60% in size
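Luminescence from Amplite-detected luciferase (10 minutes, ambient) reports Rab9 promoter activation. Before that, stable Rab9-luciferase Huh7 cells (1500/well, reduced-serum OP-MEM I plus 10% FBS) were exposed to compound for 24 hours at 37C.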
FLuc modulator – firefly luciferase modulation, counter-screen for miR-21 project; P08659; purified FLuc, Km substrates, luminescence inhibition; Potency, µM (doses to about 57.5 µM), for the others: at the highest dose activity change, negative = inhibition, actives largely listed as inhibitors; actives 6.9% (n = 360,000); AID 588342;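 also: plate controls were vehicle for no effect and reference inhibitor for full effect; nearly all actives have a fitted effect of over 55% in size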
Target sequence (P08659 whole entry, looked up): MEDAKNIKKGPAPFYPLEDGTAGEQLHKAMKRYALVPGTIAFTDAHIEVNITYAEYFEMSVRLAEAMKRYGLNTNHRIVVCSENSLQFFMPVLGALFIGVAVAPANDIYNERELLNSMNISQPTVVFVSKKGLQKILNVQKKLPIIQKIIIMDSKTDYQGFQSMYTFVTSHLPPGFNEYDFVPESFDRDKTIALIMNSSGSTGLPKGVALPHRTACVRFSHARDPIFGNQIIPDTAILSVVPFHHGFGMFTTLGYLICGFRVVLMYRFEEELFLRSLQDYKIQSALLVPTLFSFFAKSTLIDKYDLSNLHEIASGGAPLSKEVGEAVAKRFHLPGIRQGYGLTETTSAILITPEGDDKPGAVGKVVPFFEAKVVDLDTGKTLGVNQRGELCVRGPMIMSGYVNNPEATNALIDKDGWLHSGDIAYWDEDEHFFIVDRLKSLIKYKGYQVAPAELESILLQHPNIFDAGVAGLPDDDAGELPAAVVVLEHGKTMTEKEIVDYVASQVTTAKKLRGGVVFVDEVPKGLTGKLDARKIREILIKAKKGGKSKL
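Biochemical qHTS of compounds, final roughly 60 µM downward over six points, against 10 nM purified firefly luciferase using Km concentrations of substrates (10 uM D-luciferin, 10 uM ATP) in Tris acetate pH 7.5 buffer; luminescence output.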
SMN2 splice enh – increases expression of the SMN2 splice variant | HEK293 SMN2-luciferase splicing reporter, luminescence, 30-36 h | AID 1458 | Potency, µM (top dose mostly 46.1 µM), inactives show at the top dose activity change, positive = activation, hits mostly activators | actives 2.8% (n = 210,000); also: % of control where 0% means no effect; nearly all actives have a fitted effect of over 55% in size
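HEK293 cells carry an SMN2 […]–luciferase reporter in which exon 7 inclusion puts luciferase in frame. Cells were plated 10-12 h before compound addition, then incubated 30-36 h at 37C. ONE-Glo luminescence was read; sodium butyrate at 4.5 mM final served as control.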
NPC1 prom act – activators of NPC1 promoter; Huh7 NPC1 promoter luciferase reporter, 24 h; Potency, µM (series often up to 9.22 µM), inactives show top-dose activation, most hits filed as activators; actives 2.4% (n = 320,000); also: % of control where 0% means no effect; nearly all actives have a fitted effect of over 60% in size
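Cells: Huh7 expressing luciferase under the NPC1 promoter, 1500/well. Seeded 2 h, compound added, incubated 24 h at 37 °C. Luciferase reagent, 10 min ambient, then luminescence.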
Active calls of the source: *; ? = inconclusive; . = not tested or not shown; [ ] = dose if it differs, or a comment. Shown are actives, neighbours in structure and some others; about 7.4% of the full set was active somewhere. Calls follow the shape of the dose curve; as a rule, active = well fitted curve in the direction sought with a large enough effect; inconclusive = small, poorly fitted or top-dose-only effect, or another doubt; inactive = no such curve, though single readings can be large; an effect the other way counts as inactive or inconclusive. Potency is read from the fitted curve at half-maximal effect.

SMILES	ELG1 genotox	Rab9 promoter act	FLuc modulator	SMN2 splice enh	NPC1 prom act
Cc1nn(CCCC(=O)NC(C)c2ccccc2)c(=O)c2nn(-c3ccccc3)c(C)c12 (configuration not stated)	0.3%[9.26 µM]	-4.2%	1.6%	.	-7.5%
O=C(NC1=NCCS1)c1cccc(N2C(=O)c3ccccc3C2=O)c1	0.4%	0.4%	-12.4%	-11.7%	-4.4%
CNC(=O)C1CCC(Cn2c(=O)c3sccc3n(CC(=O)NCc3ccc(C)cc3)c2=O)CC1 (configuration not stated)	.	.	3.1%	.	.
O=C(NCCSCc1ccco1)Nc1ccc(Cl)cc1	.	.	10.7µM*	?	.
Cc1cc(Cl)cc2sc(NC(=O)C3CC3)nc12	-1.0%	4.4%	0.9%	.	14.0%
CCn1nnnc1SCC(=O)Nc1ccc2c(c1)OCCO2	?	?	15.1µM*	11.2µM*	2.82µM*
CCOC(=O)Cc1cc(=O)n2[nH]c(-c3ccc(C)cc3)cc2n1	?	18.3%	19µM*	-1.8%	1.0%
ClC1=C(Cl)C(Cl)(Cl)C(Cl)=C1Cl	.	.	.	0.0%	.
COc1ccc(/C=C/C(=O)C2C(=O)C=C(C)OC2=O)cc1O (configuration not stated)	?	18.2%	6.01µM*	11.6%	?
CCN(c1cccc(C)c1)S(=O)(=O)c1nnc(NC(=O)C2CCCCC2)s1	.	.	15.1µM*	.	.
Cc1ccc(C(=O)Nc2cccc(C(=O)N3CCOCC3)c2)cc1Cl	?	?	9.53µM*	.	26.9%
CCOc1ccccc1NC(=O)Nc1ccc(Cl)cc1	7.3%	11.5%	21.3µM*	-20.6%	?
O=C1/C(=C/c2ccc(O)c(O)c2)SC(=S)N1Nc1ccccc1	-7.8%	-6.6%	19µM*	.	-21.4%
COCC(C)n1c(C)cc(C(=O)CSc2nnnn2-c2ccc(O)cc2)c1C (configuration not stated)	2.7%	10.0%	21.3µM*	0.5%	5.6%
COc1ccccc1C(=O)Nc1ccc(N2CCN(C(C)=O)CC2)cc1	2.3%	2.3%	?	-11.4%	-0.1%
O=[N+]([O-])c1ccc(/C=N/N2CCCCC2)cc1	?	29.0%[1.84 µM]	9.53µM*	.	2.51µM*
N/C(=N\OC(=O)CC1CCCCC1)c1cccc([N+](=O)[O-])c1	2.3%	-3.5%	6.01µM*	-27.0%	-0.7%
COc1ccccc1C1CC(c2cccs2)=Nc2ccccc2S1 (configuration not stated)	?	1.6%	?	-7.0%	0.8%
COCc1nnc(NC(=O)c2cccs2)s1	1.6%	-7.5%	-1.0%	14.0%	-7.3%
COc1ccccc1CNC(=O)C(=O)c1cn(CC(=O)N2CCCC2)c2ccccc12	2.6%	6.5%	?	.	16.7%
O=C(Nc1ccc(N2CCOCC2)cc1)c1cc2c(s1)CCCCC2	1.7%	-9.3%	19µM*	-16.0%	-1.1%
Cc1cc(=O)[nH]c(N/N=C/c2c[nH]c3ccccc23)n1	3.9%	19.8%	?	.	3.9%
Nc1nnc(SCc2ccc(F)cc2Cl)s1	2.8%	16.6%	-25.5%	28.7%	10.4%
COc1ccc(CN=C(Nc2ccccc2)SC2CC(=O)NC2=O)cc1 (configuration not stated)	?	?	6.75µM*	.	?
COc1ccccc1OCc1nc2ccccc2[nH]1	?	2µM*	10.7µM*	11.2µM*	2.51µM*
SMILES	ELG1 genotox	Rab9 promoter act	FLuc modulator	SMN2 splice enh	NPC1 prom act
CS(=O)(=O)N(CC(=O)N/N=C/c1cccc2c1OCCO2)c1ccccc1Br	-0.6%	2.0%	-0.1%	-9.9%	0.8%
CC(C)(C)c1cc(NC(=O)c2cccc([N+](=O)[O-])c2)no1	?	1.41µM*	?	2.82µM*	2.24µM*
Cc1cc(C)c(C#N)c(SCC(=O)Nc2ccc3c(c2)OCO3)n1	16.4µM*	?	-10.0%	15.8µM*	?
Cc1ccc(NC(=O)c2c(C)nc3ccccn23)cc1C	-0.8%	1.78µM*	8.49µM*	12.6µM*	3.16µM*
COC(=O)c1ccc(Cl)cc1NC(=O)N1CCC(CN2CCC(C)CC2)CC1	.	.	-3.9%	.	.
COC(=O)c1oc2ccc(Cl)cc2c1N	10.9%	20.8%	1.6%[2.3 µM]	?	16.1%
CN1CCc2c(sc3c2C(=O)NC(c2ccccc2)N3)C1 (configuration not stated)	0.2%	10.9%	?	13.4%	4.4%
CCOC(=O)c1c(C)oc2nc(C)nc(NCc3ccccc3OC)c12	.	.	-9.5%	.	.
COc1cc2c(cc1OC)[C@H](C)N(CC1C(=O)O[C@@H]3C[C@@]4(C)CCC[C@H](C)[C@@]45OC5[C@H]13)CC2 (some centres not stated)	.	.	.	1.7%	.
COc1cccc(/C=N/Nc2nc(C)cc(=O)[nH]2)c1OC	10.2%	14.5%	?	.	25.9%
O=C(Nc1ccc(CN2CCS(=O)(=O)CC2)cc1)c1ccccc1	0.0%	-0.4%	-10.3%	.	-0.7%
CSc1ccccc1OCc1cc(C(=O)N(C)Cc2ccc3nsnc3c2)no1	3.26µM*	0.708µM*	?	.	0.631µM*
COc1ccccc1/C=C/C=N/n1c(-c2cc(C)[nH]n2)n[nH]c1=S	3.2%	1.2%	21.3µM*	0.3%	-1.3%
COC(=O)c1ccc(/C=C2\SC(=S)N(CCCC(=O)NCCCN3CCOCC3)C2=O)cc1	-10.2%	-3.6%	?	.	-9.7%
N/C(=N\OC(=O)CCC1CCCCC1)c1cccnc1	9.6%	-3.7%	19µM*	17.0%	11.5%
O=C(N/N=C/c1ccccc1Cl)c1ccc(F)cc1	?	2.51µM*	2.69µM*	11.6%	2.24µM*
COC(=O)c1ccc(-n2c(C)cc(C(=O)CSc3cccc[n+]3[O-])c2C)cc1	-3.1%	-1.0%	?	7.7%	1.1%
CCc1ccc(NC(=O)CSc2ccc3nc(-c4ccc(OC)cc4)cn3n2)cc1	.	.	2.69µM*	.	.
O=C(NCc1ccccc1)C1CCC(=O)N(CCN2CCOCC2)C1 (configuration not stated)	0.2%	-2.3%	2.1%	.	0.2%
Cc1ccc2nc(-c3ccccn3)oc2c1	?	0.631µM*	1.9µM*	7.08µM*	1.58µM*
CCN(CC(=O)Nc1c(F)cccc1F)C(=O)/C=C/c1ccc(C)cc1	?	?	19µM*	.	?
N/C(=N\OC(=O)c1ccc2ccccc2c1)c1ccccc1Cl	23.1µM*	3.98µM*	1.9µM*	.	3.16µM*
COc1ccc(-n2c(O)c(C=Nc3ccccc3)c3ccccc3c2=O)cc1	?	-9.4%	0.4%	-2.8%	-1.8%
CCOc1ccc(N/C=C/C(=O)c2ccc(OC)c(OC)c2)cc1	18.3µM*	4.47µM*	3.01µM*	.	3.16µM*
CCC(=O)NN1CCN(c2ccncc2S(=O)(=O)N2CCCCC2)CC1	0.0%	1.6%	3.5%	.	-2.5%
CC(=O)Nc1ccc2cc3ccc(NC(C)=O)cc3nc2c1	?	?	10.7µM*	.	?

Compound activity as filed in PubChem BioAssay.
